Here are results for eight molecules from PubChem BioAssay (EPA / NIEHS).

The structures appear in SMILES notation. The source made the active and inactive calls. Rule for the calls: active = hit-call score of the fitted dose curve at least 0.9, where 1 is the maximum; inactive = score below 0.9.

The AC50 is the midpoint of the concentration-response curve, whichever way the signal moves.

The nature of the first assay: Tanguay_ZF_120hpf_MO24: Oregon State University Tanguay Lab 24 Hour Post-fertilization zebrafish Assay for Mortality (AID 2284389). The procedure: (§1) Tanguay_ZF_120hpf is a whole embryo, multiplexed endpoint assay using zebrafish larvae exposed for 120 hours post fertilization on a 96-well plate.Tanguay_ZF_120hpf_MO24 is one of one assay component(s) measured or calculated from the Tanguay_ZF_120hpf assay. It is designed to make measurements of zebrafish development as detected with brightfield microscopy of developing zebrafish embryos.Data from the assay component Tanguay_ZF_120hpf_MO24 was analyzed into 1 assay endpoints. This assay endpoint, Tanguay_ZF_120hpf_MO24, was analyzed in the positive analysis fitting direction relative to DMSO as the negative control and baseline of activity. Using a type of viability reporter, gain-of-signal activity can be used to understand changes in developmentals as they relate to the whole embryo. To generalize the intended target to other relatable targets, this assay endpoint is annotated to the zebrafish development intended target family, where the subfamily is embryonic mortality.
(§2) Zebrafish husbandry: Tropical 5D wild-type adult zebrafish were housed in at an approximate density of 1000 per 100 gallon tank at the Sinnhuber Aquatic Research Laboratory, Oregon State University, Corvallis, OR. Each tank was kept at standard laboratory conditions of 28C on a 14-h light/10-h dark photoperiod in fish water consisting of reverse osmosis water supplemented with a commercially available salt (Instant Ocean). Spawning funnels were placed into the tanks the night prior, and embryos were collected and staged. To increase bioavailability, the chorion was enzymatically removed using pronase (63.6mg/ml, >/= 3.5U/mg, Sigma-Aldrich: P5147) at 4 hours post fertilization (hpf) using a custom automated dechorionator.Chemical exposures: Six hpf dechorionated embryos were placed 1 embryo per well in a 96-well plate prefilled with 90 ul of EM using automated embryo placement systems (AEPS). Ten microliters of each row of dilution plate 2 was added to 2 exposure plates. The final DMSO concentration used was 0.64% (vol/vol). Thirty-two embryos were also exposed to 5uM trimethyltin chloride (positive control). Plates were sealed to prevent evaporation and foil covered to reduce light exposure and kept in a 28C incubator. Embryos were statically exposed until 120 hpf. At 24 hpf, embryos were assessed for photomotor response using a custom photomotor response analysis tool (PRAT) and for developmental toxicity endpoints (MO24: mortality at 24 hpf, DP: developmental progression, SM: spontaneous movement, and NC: notochord distortion). At 120 hpf, locomotor activity was measured using Viewpoint Zebralab and assessed for 13 endpoints. Zebrafish acquisition and analysis program (ZAAP), a custom program designed to inventory, acquire, and manage zebrafish data, was used to collect developmental endpoints as either present or absent (i.e., binary responses were recorded). If mortality occurred for an embryo (at either 24 or 120 hpf), the non-mortality endpoints were not measured.
In the case of `O=P(O)(O)CCC(F)(F)C(F)(F)C(F)(F)C(F)(F)C(F)(F)C(F)(F)F`, the molecule was called inactive.

With `C=CC(=O)OCCC(F)(F)C(F)(F)C(F)(F)C(F)(F)C(F)(F)C(F)(F)C(F)(F)C(F)(F)F`, the outcome was inactive.

Turning to `O=C(O)C(F)(F)OC(F)(F)C(F)(F)OC(F)(F)C(F)(F)OC(F)(F)C(F)(F)C(F)(F)C(F)(F)F`, the result was inactive.

Consider `CN(CCO)S(=O)(=O)C(F)(F)C(F)(F)C(F)(F)C(F)(F)C(F)(F)C(F)(F)C(F)(F)C(F)(F)F`, for which the call was inactive.

Consider `O=P(O)(O)CCC(F)(F)C(F)(F)C(F)(F)C(F)(F)C(F)(F)C(F)(F)C(F)(F)C(F)(F)F`, for which the molecule was classed as inactive.

Turning to `OCC(F)(F)C(F)(F)C(F)(F)C(F)(F)C(F)(F)C(F)(F)C(F)(F)C(F)(F)C(F)(F)C(F)(F)C(F)(F)F`, the call was inactive.

For `O=C(CC(=O)C(F)(F)C(F)(F)C(F)(F)F)c1cccs1`, the molecule was classed as inactive.

Take `O=C(O)CCC(F)(F)C(F)(F)C(F)(F)C(F)(F)C(F)(F)F`: the molecule was called inactive.

The nature of the next assay: Tanguay_ZF_120hpf_DP24: Oregon State University Tanguay Lab 24 Hour Post-fertilization zebrafish Assay for Delayed Development (AID 2284390). As for the experimental part: as §1, with “plate.Tanguay_ZF_120hpf_DP24” for “plate.Tanguay_ZF_120hpf_MO24”, “Tanguay_ZF_120hpf_DP24” for “Tanguay_ZF_120hpf_MO24”, “Tanguay_ZF_120hpf_DP24,” for “Tanguay_ZF_120hpf_MO24,”, “morphology” for “viability”, “morphogenesis.” for “mortality.”
as §2
In the case of `O=P(O)(O)CCC(F)(F)C(F)(F)C(F)(F)C(F)(F)C(F)(F)C(F)(F)F`, the result was inactive.

On to `C=CC(=O)OCCC(F)(F)C(F)(F)C(F)(F)C(F)(F)C(F)(F)C(F)(F)C(F)(F)C(F)(F)F`, for which the call was inactive.

`O=C(O)C(F)(F)OC(F)(F)C(F)(F)OC(F)(F)C(F)(F)OC(F)(F)C(F)(F)C(F)(F)C(F)(F)F`: the outcome was inactive.

Regarding `CN(CCO)S(=O)(=O)C(F)(F)C(F)(F)C(F)(F)C(F)(F)C(F)(F)C(F)(F)C(F)(F)C(F)(F)F`, the molecule was classed as inactive.

For the molecule `O=P(O)(O)CCC(F)(F)C(F)(F)C(F)(F)C(F)(F)C(F)(F)C(F)(F)C(F)(F)C(F)(F)F`, the molecule was called inactive.

For the molecule `OCC(F)(F)C(F)(F)C(F)(F)C(F)(F)C(F)(F)C(F)(F)C(F)(F)C(F)(F)C(F)(F)C(F)(F)C(F)(F)F`, the call was inactive.

`O=C(CC(=O)C(F)(F)C(F)(F)C(F)(F)F)c1cccs1`: the result was inactive.

Take `O=C(O)CCC(F)(F)C(F)(F)C(F)(F)C(F)(F)C(F)(F)F`: the molecule was called inactive.

The next assay can be described thus: Tanguay_ZF_120hpf_CRAN: Oregon State University Tanguay Lab 120 Hour Post-fertilization zebrafish Assay for Craniofacial Malformation (AID 2284397). Summed up:
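Scoring of craniofacial malformation as a binary endpoint was done at 120 hpf by brightfield microscopy and was not done in dead embryos. Exposure was static, starting at 6 hpf, in dechorionated wild-type embryos held singly at 28C with 0.64% DMSO final.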
`O=P(O)(O)CCC(F)(F)C(F)(F)C(F)(F)C(F)(F)C(F)(F)C(F)(F)F`: the outcome was inactive.

Consider `C=CC(=O)OCCC(F)(F)C(F)(F)C(F)(F)C(F)(F)C(F)(F)C(F)(F)C(F)(F)C(F)(F)F`, for which the molecule was classed as inactive.

For the molecule `O=C(O)C(F)(F)OC(F)(F)C(F)(F)OC(F)(F)C(F)(F)OC(F)(F)C(F)(F)C(F)(F)C(F)(F)F`, the outcome was inactive.

Regarding `CN(CCO)S(=O)(=O)C(F)(F)C(F)(F)C(F)(F)C(F)(F)C(F)(F)C(F)(F)C(F)(F)C(F)(F)F`, the AC50 is 29.5 µM (active).

As to `O=P(O)(O)CCC(F)(F)C(F)(F)C(F)(F)C(F)(F)C(F)(F)C(F)(F)C(F)(F)C(F)(F)F`, the result was inactive.

For `OCC(F)(F)C(F)(F)C(F)(F)C(F)(F)C(F)(F)C(F)(F)C(F)(F)C(F)(F)C(F)(F)C(F)(F)C(F)(F)F`, the molecule was called inactive.

For the molecule `O=C(CC(=O)C(F)(F)C(F)(F)C(F)(F)F)c1cccs1`, the molecule was called inactive.

In the case of `O=C(O)CCC(F)(F)C(F)(F)C(F)(F)C(F)(F)C(F)(F)F`, the outcome was inactive.
